Measurements from PubChem BioAssay (NCI).
The panel holds about 79,000 compounds, 15% with a hit somewhere; the sample as a whole holds those more often. Calls of active or inactive are those of the source. Cut-off read from the data, not from the text of the source: active = growth inhibition above about 70%; inactive = the rest.

Key:
[1] = NCI Yeast Anticancer Drug Screen. Data for the rad52 strain (AID 147);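 note: 0% = growth of vehicle-treated control cultures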; conditions: S. cerevisiae rad52 mutant growth inhibition, hits give high values
How it was run: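 Yeast strain carrying a DNA damage repair alteration was exposed to test compounds. Growth inhibition was measured relative to vehicle-treated controls.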

[2] = NCI Yeast Anticancer Drug Screen. Data for the wt1 strain (AID 149);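 note: 0% = growth of vehicle-treated wt1 cultures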; conditions: S. cerevisiae wt1 strain (SPY 50644) growth inhibition, hits give high values
How it was run: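 Measured: growth of wt1 yeast under compound versus vehicle treatment, reported as inhibition.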

[3] = NCI Yeast Anticancer Drug Screen. Data for the rad50EPP+ strain (AID 151);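 note: 0% = growth of vehicle-treated control cultures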; conditions: S. cerevisiae rad50 mutant strain, hits give high values
How it was run: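 Yeast strain carrying rad50 alteration (rad50EPP+) exposed to compounds; growth inhibition measured relative to vehicle-treated controls.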

[4] = NCI Yeast Anticancer Drug Screen. Data for the rad50 strain (AID 155);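 note: 0% = growth of vehicle-only cultures of the same strain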; conditions: S. cerevisiae rad50 strain growth inhibition, hits give high values
How it was run: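 Growth of the mutant yeast was measured after compound exposure and referenced to vehicle-treated cultures.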

[5] = NCI Yeast Anticancer Drug Screen. Data for the mec2-1 strain (AID 157); conditions: S. cerevisiae mec2-1 strain, hits give high values
How it was run: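 mec2-1 yeast strain, carrying an alteration in DNA damage repair or cell cycle control, was exposed to compounds; growth inhibition was measured relative to vehicle-treated controls.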

[6] = NCI Yeast Anticancer Drug Screen. Data for the rad14 strain (AID 159);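 note: 0% = growth of vehicle-treated control cultures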; conditions: S. cerevisiae rad14 strain growth inhibition, hits give high values
How it was run: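 Here, inhibition of yeast growth was measured after compound exposure, using a strain with a genetic defect in DNA damage repair and vehicle-treated cultures as the reference.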

[7] = NCI Yeast Anticancer Drug Screen. Data for the sgs1 mgt1 strain (AID 161);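 note: 0% = growth of cultures given vehicle only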; conditions: S. cerevisiae sgs1 mgt1 strain, hits give high values
How it was run: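 Yeast cells carrying a defined DNA-repair defect were exposed to test compounds. Growth inhibition was measured relative to vehicle-treated controls.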

[8] = NCI Yeast Anticancer Drug Screen. Data for the CLN2oe strain (AID 163);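 note: 0% = growth of vehicle-only control cultures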; conditions: S. cerevisiae CLN2oe strain, hits give high values
How it was run: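 Yeast cells carrying a defined cell-cycle control alteration were exposed to test compounds. Growth inhibition was scored against vehicle-treated control cultures.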

[9] = NCI Yeast Anticancer Drug Screen. Data for the cln2 rad14 strain (AID 165);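 note: 0% = growth equal to vehicle treated cultures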; conditions: S. cerevisiae cln2 rad14 strain, hits give high values
How it was run: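 Yeast carrying cln2 and rad14 alterations (cell cycle control and DNA damage repair) were exposed to compounds. Growth inhibition was measured against vehicle-treated controls.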

[10] = NCI Yeast Anticancer Drug Screen. Data for the bub3 strain (AID 167); conditions: S. cerevisiae bub3 mutant strain, hits give high values
How it was run: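 Whole-cell yeast assay. The mutant strain was incubated with compounds, and growth inhibition was determined by comparison with vehicle-treated cells.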

[11] = NCI Yeast Anticancer Drug Screen. Data for the wt2 strain (AID 169);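 note: 0% = growth of vehicle-treated yeast cultures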; conditions: S. cerevisiae wt2 strain growth inhibition, hits give high values
How it was run: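 Yeast cells were exposed to test compounds, and growth inhibition was measured relative to vehicle-treated controls.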

[12] = NCI Yeast Anticancer Drug Screen. Data for the mlh1 strain (AID 171);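 note: 0% = growth of vehicle-treated control cultures of the same strain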; conditions: S. cerevisiae mlh1 strain growth inhibition, hits give high values
How it was run: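 Yeast carrying a defined genetic alteration in DNA damage repair or cell cycle control were exposed to test compounds. Growth inhibition was measured relative to vehicle-treated controls.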

[13] = NCI Yeast Anticancer Drug Screen. Data for the sgs1 strain (AID 173);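 note: 0% = growth of vehicle-only control cultures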; conditions: S. cerevisiae sgs1 mutant, hits give high values
How it was run: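 Yeast mutant strains carrying defined defects in DNA damage repair or cell cycle control were exposed to test compounds. Growth inhibition was scored against vehicle-treated controls.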

[14] = NCI Yeast Anticancer Drug Screen. Data for the mlh1 rad18 strain (AID 175); conditions: S. cerevisiae mlh1 rad18 strain growth inhibition, hits give high values
How it was run: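 Growth inhibition of the yeast strain was measured after compound exposure and expressed relative to vehicle-treated controls. The strain carries defined defects in DNA damage repair.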

[15] = NCI Yeast Anticancer Drug Screen. Data for the rad18 strain (AID 177); conditions: S. cerevisiae rad18 mutant growth inhibition, hits give high values
How it was run: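 Yeast carrying a defined DNA damage repair alteration were exposed to compounds. Growth inhibition was expressed relative to vehicle-treated controls.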

[16] = at 5.0 µM (retest, dose inferred, filed as 0.5)
[17] = at 50.0 µM (retest, dose inferred, filed as 5.0)

Measured: growth inhibition

Cc1cc(C(C)(C)CC(C)(C)C)ccc1O
active: [1]; at 33.0 µM 98% | [1]; at 100.0 µM 98% | [2]; at 33.0 µM 99% | [2]; at 100.0 µM 99% | [3]; at 100.0 µM 99% | [4]; at 33.0 µM 98% | [4]; [17] 79% | [4]; at 50.0 µM 92.3% | [4]; at 100.0 µM 99% | [5]; at 33.0 µM 99% | [5]; [17] 70% | [5]; at 50.0 µM 91.8% | [5]; at 100.0 µM 99% | [6]; at 33.0 µM 99% | [6]; at 100.0 µM 99% | [7]; [17] 99% | [7]; at 50.0 µM 93.7% | [8]; at 33.0 µM 98% | [8]; at 100.0 µM 99% | [9]; [17] 98% | [9]; at 50.0 µM 92.8% | [10]; at 33.0 µM 98% | [10]; [17] 99% | [10]; at 50.0 µM 92.4% | [10]; at 100.0 µM 99% | [11]; at 33.0 µM 99% | [11]; at 100.0 µM 99% | [12]; at 33.0 µM 95% | [12]; at 100.0 µM 99% | [13]; at 33.0 µM 99% | [13]; at 100.0 µM 99% | [14]; [17] 73% | [14]; at 50.0 µM 92.9% | [15]; at 33.0 µM 98% | [15]; at 100.0 µM 98%
inactive: [1]; at 1.2 µM -22% | [1]; at 3.7 µM -45% | [1]; at 11.0 µM 15% | [2]; at 1.2 µM -1% | [2]; at 3.7 µM -22% | [2]; at 11.0 µM 17% | [3]; at 1.2 µM -16% | [3]; at 3.7 µM -16% | [3]; at 11.0 µM 1% | [3]; at 33.0 µM 60% | [4]; at 1.2 µM 12% | [4]; at 3.7 µM 11% | [4]; [16] 25% | [4]; at 11.0 µM 38% | [5]; at 1.2 µM -41% | [5]; at 3.7 µM -58% | [5]; [16] 28% | [5]; at 11.0 µM 3% | [6]; at 1.2 µM -3% | [6]; at 3.7 µM -30% | [6]; at 11.0 µM 16% | [7]; [16] -14% | [8]; at 1.2 µM -31% | [8]; at 3.7 µM -28% | [8]; at 11.0 µM -17% | [9]; [16] 55% | [10]; at 1.2 µM -9% | [10]; at 3.7 µM -49% | [10]; [16] 6% | [10]; at 11.0 µM 32% | [11]; at 1.2 µM -20% | [11]; at 3.7 µM -34% | [11]; at 11.0 µM -10% | [12]; at 1.2 µM -16% | [12]; at 3.7 µM -53% | [12]; at 11.0 µM -16% | [13]; at 1.2 µM -17% | [13]; at 3.7 µM -38% | [13]; at 11.0 µM 14% | [14]; [16] 26% | [15]; at 1.2 µM -13% | [15]; at 3.7 µM -42% | [15]; at 11.0 µM 36%
